TGFb inhibitor: qHTS for Inhibitors of TGF-b; 410,000 tested, 1.2% active; Potency, µM (highest dose often 46.1 µM), for inactives: at the top dose activity, negative = inhibition, actives largely listed as inhibitors; HepG2 CAGA-GFP TGF-b/SMAD3 reporter, GFP fluorescence, 18 h; TGF-beta stimulated, 500 pg/mL final; AID 588855, 2011; note: potency is the fitted concentration of half-maximal effect; % is set by controls: 0 for no effect and ±100 for the full control effect; nearly all actives have a fitted effect of over 65% in size
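Inhibition was scored as loss of TGF-beta-induced (500 pg/mL final, 18 hours, 37 degrees C) GFP in HEPG2 cells carrying a CAGA-GFP reporter, in DMEM with 1% FBS. Well GFP was summed per cell; Activity was normalised to unstimulated and stimulated DMSO wells, then concentration-response fitting.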
HepG2 tox: qHTS for Inhibitors of TGF-b: Cytotox Counterscreen | HepG2 CAGA-GFP viability, ATP luminescence, 18 h | Potency, µM (top dose mostly 46.1 µM), for the others: at the top dose activity change, negative = cytotoxicity, hits mostly cytotoxic | 410,000 tested, 0.76% active; note: potency is the fitted concentration of half-maximal effect
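CellTiter-Glo luminescence gave cytotoxicity after 18 hours at 37 degrees C. The cells were HepG2 CAGA-GFP in 1% FBS DMEM, stimulated with 500 pg/mL TGF-beta after compound addition. %Activity was normalised to no-cell wells (complete cell-killing) and DMSO (no toxicity), and curves were fitted and classified.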
IL-1B inflam inh: qHTS for Inhibitors of Inflammasome Signaling: IL-1-beta AlphaLISA Primary Screen; THP-1 LPS/ATP IL-1B secretion, AlphaLISA, 16 h; active compounds read low; activity change, % at 57.5 µM; 360,000 tested, 4.7% active; AID 743279, 2014; in the data active = activity change below about -50%; inconclusive = mostly about -30% to -49%; note: % is set by controls: 0 for no effect and ±100 for the full control effect
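Secreted IL-1B measured by AlphaLISA bead assay after 16 h compound exposure of THP-1 cells; compounds (final up to 57.5 uM) added 1 h before LPS (250 ng/mL) and ATP (1.25 mM) stimulation; lower signal means less secretion.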
DT40 TDP1 CPT: qHTS for Inhibitors of human tyrosyl-DNA phosphodiesterase 1 (TDP1): qHTS in cells in presence of CPT; 420,000 tested, 12% active; AID 686979, 2013; Potency, µM (doses to about 46.2 µM), without a hit: at the highest dose activity change, negative = growth inhibition, hits mostly inhibitors; chicken DT40 Tdp1-/-;hTDP1 cells + 20 nM CPT, ATP luminescence, 48 h; note: potency is the fitted concentration of half-maximal effect; % is set by controls: 0 for no effect and ±100 for the full control effect; nearly all actives have a fitted effect of over 55% in size
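Cell growth measured by CellTiter-Glo luminescence after a minimum 48 h, 37 C compound exposure with 20 nM CPT in Tdp1-knockout DT40 cells stably expressing hTDP1, seeded 400/well; qHTS titration format.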
TDP1 block: qHTS Assay for Inhibitors of Tyrosyl-DNA Phosphodiesterase (TDP1); Tyrosyl-DNA phosphodiesterase 1 (Homo sapiens), Q9NUW8; recombinant TDP1, AlphaScreen DNA substrate cleavage; Potency, µM (titrated, usually from 130 µM), for inactives: at the top dose activity change, negative = inhibition, hits mostly inhibitors; 350,000 tested, 0.28% active; note: potency is the fitted concentration of half-maximal effect; % is set by controls: 0 for no effect and ±100 for the full control effect; nearly all actives have a fitted effect of over 40% in size
Target sequence (Q9NUW8 whole entry, looked up): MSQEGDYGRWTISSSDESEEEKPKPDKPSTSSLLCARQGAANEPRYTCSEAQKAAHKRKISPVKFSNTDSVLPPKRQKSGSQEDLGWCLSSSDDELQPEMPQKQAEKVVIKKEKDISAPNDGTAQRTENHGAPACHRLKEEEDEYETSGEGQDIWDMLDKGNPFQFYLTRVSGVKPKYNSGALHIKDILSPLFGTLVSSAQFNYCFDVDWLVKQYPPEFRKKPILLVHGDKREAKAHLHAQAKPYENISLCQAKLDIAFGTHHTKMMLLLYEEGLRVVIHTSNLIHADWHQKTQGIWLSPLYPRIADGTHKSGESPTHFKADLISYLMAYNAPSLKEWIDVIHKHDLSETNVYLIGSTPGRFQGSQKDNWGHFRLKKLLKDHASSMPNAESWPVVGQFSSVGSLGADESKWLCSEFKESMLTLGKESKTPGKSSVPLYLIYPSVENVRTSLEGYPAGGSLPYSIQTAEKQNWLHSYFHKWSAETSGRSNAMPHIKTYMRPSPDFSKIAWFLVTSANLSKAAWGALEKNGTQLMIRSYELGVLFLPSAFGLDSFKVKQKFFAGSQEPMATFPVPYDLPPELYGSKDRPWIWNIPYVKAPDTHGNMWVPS
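Signal: AlphaScreen proximity between streptavidin donor and anti-FITC acceptor beads on intact substrate. Reaction: Tdp1 1 nM, substrate 15 nM final, 5 min RT after 15 min compound preincubation.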
TDP1 cell noCPT: qHTS for Inhibitors of human tyrosyl-DNA phosphodiesterase 1 (TDP1): qHTS in cells in absence of CPT; AID 686978, 2013; DT40 Tdp1-/- hTDP1 cells, no CPT, ATP luminescence, 48 h; Potency, µM (top dose mostly 46.2 µM), for inactives: at the top dose activity change, negative = growth inhibition, most hits filed as inhibitors; 420,000 tested, 15% active; note: potency is the fitted concentration of half-maximal effect; % is set by controls: 0 for no effect and ±100 for the full control effect; nearly all actives have a fitted effect of over 55% in size
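Compound effects on proliferation are scored in DT40 Tdp1-/-;hTDP1 cells in the absence of CPT. ATP levels (CellTiter-Glo luminescence) are recorded after a ≥48 hr, 37 °C incubation.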
* hit, by the source's call; ? = inconclusive; nt = no result shown; [ ] = dose if it differs, or a comment. Only some compounds are listed: those with a hit (about 19% of all), similar ones and a draw of the others. Unless noted, calls come from the whole dose curve; as a rule, active = well fitted curve in the direction sought with a large enough effect; inconclusive = small, poorly fitted or top-dose-only effect, or another doubt; inactive = no such curve, though single readings can be large; an effect the other way counts as inactive or inconclusive.

SMILES	TGFb inhibitor	HepG2 tox	IL-1B inflam inh	DT40 TDP1 CPT	TDP1 block	TDP1 cell noCPT
CC(=O)C1=C(c2ccc(Br)cc2)N(C(C)=O)n2c(nnc2C2CCCCC2)S1	0.1%	8.2%	nt	5.2%	5.2%	?
Cc1ccc(C)c(N2CCN(C(=O)CCC(=O)Nc3ccc4nc(N5CCCCC5)cc(C)c4c3)CC2)c1	?	-27.6%	nt	11.6µM*	-2.9%	11.6µM*
COc1ccccc1N1CCN(C(=O)c2cccc(S(=O)(=O)N3c4ccccc4CC3C)c2)CC1 (centres undefined)	?	-13.9%	nt	23.1µM*	nt	?
O=C(O)C1CCCN(S(=O)(=O)Cc2ccccc2)C1 (centres undefined)	-4.7%	-7.2%	-11.9	1.6%	nt	26.3%
COc1ccc(Nc2ncc3c(n2)CC(c2ccc(OC)cc2)CC3=O)cc1 (centres undefined)	-10.9%	-1.9%	-28.5	?	7.2%	11.6µM*
CC(=O)OCCBr	nt	nt	nt	nt	8.2%	nt
O=C(N/N=C/c1cccc(Br)c1)c1ccc(Br)cc1	-21.5%	-38.4%	-14.3	-11.9%	?	-19.1%
C/C(=N\NC(=O)c1ccccc1F)c1cccc(NC(=O)c2ccc(C)cc2)c1	2.5%	5.7%	-4.3	?	2.3%[56.1 µM]	16.4µM*
Cc1ccc(S(=O)(=O)NCCC(=O)NNC(=O)c2ccccc2Cl)cc1C	-13.5%	6.9%	-0.4	-3.2%	-10.3%[0.505 µM]	-18.6%
CCc1ccc(OCCCSc2nc(-c3ccc(C(C)(C)C)cc3)nc3cc(=O)[nH]n23)cc1	nt	-73.3%	nt	?	7.9%	23.1µM*
CN1C2Cc3c(n(C)c4ccccc34)C1CC=C2CO (centres undefined)	?	2.2%	38.1	-1.3%	0.3%	2.8%
CC(=O)c1ccc(NC(=S)N2CCN(c3cccc(Cl)c3)CC2)cc1	11.2%	5.3%	-24.2	?	-5.1%	?
COc1ccccc1N(CC(=O)NCCSc1ccccn1)S(=O)(=O)c1ccccc1	8.2%	9.7%	34.5	?	nt	?
CCSC1=C(C#N)C(c2ccc(Cl)cc2)C2=C(CCCC2=O)N1 (centres undefined)	?	-56.8%	-9.6	1.46µM*	6.8%	1.46µM*
O=C(COc1ccc(Cl)cc1)NCc1n[nH]c(=O)c2ccccc12	18.1%	-11.5%	-2.3	-17.3%	56.2µM*	-11.6%
Cc1cc(Oc2ccc(Br)cc2)nc(SCC(=O)c2ccccc2)n1	?	-37.1%	24.0	23.1µM*	0.0%	20.6µM*
CCCC(=O)C1=C(c2ccc(C)cc2)N(C(=O)CCC)n2cnnc2S1	?	20µM*	nt	?	0.0%	16.4µM*
O=C(NC1(Cc2ccccc2)CCN(Cc2ccc(-c3ccccc3)cc2)C1=O)c1ccccc1 (centres undefined)	?	-24.9%	-9.7	20.6µM*	1.4%	23.1µM*
